Data as given in PubChem BioAssay (Tox21).
Unmarked numbers belong to inactive results. Inconclusive results are not listed. A call without a number means that no potency is given here. The source made the active and inactive calls. Calls follow the shape of the dose curve; as a rule, active = well fitted curve in the direction sought with a large enough effect in the repeat runs; inconclusive = weak or mixed curves; inactive = no such curve, though single readings can be large; an effect the other way counts as inactive or inconclusive.

Experiments:
[1] = Human pregnane X receptor (PXR) small molecule agonists, qHTS cell viability counter screen (AID 1346977); details: PXR-Luc HepG2 viability, CellTiter-Fluor, 24 h; series mostly up to 92.4 µM; also: nearly all actives have a fitted effect of over 50% in size
Procedure, shortened: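 Fluorescence read-out (CellTiter-Fluor) of viability in PXR-Luc HepG2 cells, multiplexed with the luciferase agonist read. Compounds in DMSO added after 5hr plating; 24hr total exposure at 37C, 5% CO2.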

[2] = Caspase-3/7 induction in HepG2 cells by small molecules, qHTS assay (AID 1346978); details: HepG2 caspase-3/7 activation, Caspase-Glo luminescence, 17 h; series mostly up to 92.4 µM; also: nearly all actives have a fitted effect of over 15% in size
Procedure, shortened: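 Wild-type HepG2 cells, 2,000/well, settled 5 hr at 37 C and 5% CO2, then compound-treated for 17 hr; caspase-3/7 activity read by luminescent Caspase-Glo 3/7 after 30 min at room temperature.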

[3] = Caspase-3/7 induction in CHO-K1 cells by small molecules, qHTS cell viability counter screen (AID 1346979); details: CellTiter-Fluor fluorescence, 17 h; series mostly up to 42.5 µM; also: nearly all actives have a fitted effect of over 35% in size
Procedure, shortened: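 CHO-K1 wt, 1,500 cells/well; 5hr pre-incubation 37C/5% CO2; compound pin transfer (DMSO); 16hr exposure; CellTiter-Fluor added, 1hr, fluorescence read.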

[4] = Caspase-3/7 induction in CHO-K1 cells by small molecules, qHTS assay (AID 1346980); details: CHO-K1 caspase-3/7 induction, Caspase-Glo luminescence, 17 h; series mostly up to 92.4 µM; also: nearly all actives have a fitted effect of over 15% in size
Procedure, shortened: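 Wild-type CHO-K1 cells exposed to compounds for 17hr at 37 C, 5% CO2. Caspase-3/7 activity then measured by Caspase-Glo 3/7 luminescence after 30min at room temperature.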

[5] = Caspase-3/7 induction in HepG2 cells by small molecules, qHTS cell viability counter screen (AID 1346981); details: CellTiter-Fluor fluorescence, 17 h; series mostly up to 92.4 µM; also: nearly all actives have a fitted effect of over 30% in size
Procedure, shortened: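 Multiplexed with the caspase-3/7 assay: HepG2 cells, 16 hr compound treatment, CellTiter-Fluor viability detection by fluorescence.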

[6] = molecular target: Nuclear receptor subfamily 1 group I member 2 (Homo sapiens) (UniProt O75469); test: Human pregnane X receptor (PXR) small molecule agonists, qHTS assay (AID 1346982); details: PXR-Luc HepG2, CYP3A4 luciferase reporter, 24 h; series mostly up to 92.4 µM; also: nearly all actives have a fitted effect of over 35% in size
Nuclear receptor subfamily 1 group I member 2 (Homo sapiens), sequence (O75469 whole entry, looked up): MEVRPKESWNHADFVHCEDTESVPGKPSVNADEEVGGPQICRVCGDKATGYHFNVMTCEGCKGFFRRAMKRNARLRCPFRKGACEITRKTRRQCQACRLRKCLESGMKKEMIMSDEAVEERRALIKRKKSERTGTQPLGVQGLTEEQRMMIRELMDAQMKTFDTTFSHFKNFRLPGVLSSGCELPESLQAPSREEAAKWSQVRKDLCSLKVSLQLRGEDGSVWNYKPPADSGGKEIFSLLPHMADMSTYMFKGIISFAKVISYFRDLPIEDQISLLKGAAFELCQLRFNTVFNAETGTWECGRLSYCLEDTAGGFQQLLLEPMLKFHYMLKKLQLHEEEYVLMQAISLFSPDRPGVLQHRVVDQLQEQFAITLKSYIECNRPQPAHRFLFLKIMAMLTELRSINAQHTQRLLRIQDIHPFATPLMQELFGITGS
Procedure, shortened: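 We seeded PXR-Luc HepG2 cells in assay medium containing 5% charcoal-stripped FBS, added compounds 5 hr later, incubated 24 hr, and read luminescence with ONE-Glo reagent.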

[7] = molecular target: Cytochrome P450 2D6 (Homo sapiens) (UniProt P10635); test: Cytochrome P450 Family 2 Subfamily D Member 6 (CYP2D6) small molecule antagonists: luciferase reporter qHTS assay (AID 1671196); details: P450-Glo CYP2D6 enzyme assay, luciferin luminescence, 1 h; series mostly up to 115 µM; also: nearly all actives have a fitted effect of over 50% in size; also: potency is read from the fitted curve at half-maximal effect
Cytochrome P450 2D6 (Homo sapiens), sequence (P10635 whole entry, looked up): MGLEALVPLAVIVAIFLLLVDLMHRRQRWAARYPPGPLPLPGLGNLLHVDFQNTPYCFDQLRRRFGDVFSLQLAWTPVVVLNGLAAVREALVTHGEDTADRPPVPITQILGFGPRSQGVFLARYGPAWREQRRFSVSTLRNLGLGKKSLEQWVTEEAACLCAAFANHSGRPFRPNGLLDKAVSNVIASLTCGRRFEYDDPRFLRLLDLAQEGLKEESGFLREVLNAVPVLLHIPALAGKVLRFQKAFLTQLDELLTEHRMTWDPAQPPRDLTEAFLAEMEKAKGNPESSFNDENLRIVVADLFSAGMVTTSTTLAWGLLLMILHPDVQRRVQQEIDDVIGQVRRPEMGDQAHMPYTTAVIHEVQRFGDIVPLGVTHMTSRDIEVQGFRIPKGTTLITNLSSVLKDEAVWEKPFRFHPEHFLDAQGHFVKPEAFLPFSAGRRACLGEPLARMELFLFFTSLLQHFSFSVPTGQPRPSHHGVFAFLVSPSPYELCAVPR
Procedure, shortened: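 Luminescence (RLU), read 20 min after detection reagent, indicated CYP2D6 conversion of proluciferin to luciferin during a 1 h NADPH-dependent reaction at room temperature.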

[8] = molecular target: Cytochrome P450 2C19 (Homo sapiens) (UniProt P33261); test: Cytochrome P450 Family 2 Subfamily C Member 19 (CYP2C19) small molecule antagonists: luciferase reporter qHTS assay (AID 1671197); details: P450-Glo CYP2C19 enzyme, luciferin luminescence, 1 h; series mostly up to 52.9 µM; also: nearly all actives have a fitted effect of over 65% in size; also: potency is read from the fitted curve at half-maximal effect
Cytochrome P450 2C19 (Homo sapiens), sequence (P33261 whole entry, looked up): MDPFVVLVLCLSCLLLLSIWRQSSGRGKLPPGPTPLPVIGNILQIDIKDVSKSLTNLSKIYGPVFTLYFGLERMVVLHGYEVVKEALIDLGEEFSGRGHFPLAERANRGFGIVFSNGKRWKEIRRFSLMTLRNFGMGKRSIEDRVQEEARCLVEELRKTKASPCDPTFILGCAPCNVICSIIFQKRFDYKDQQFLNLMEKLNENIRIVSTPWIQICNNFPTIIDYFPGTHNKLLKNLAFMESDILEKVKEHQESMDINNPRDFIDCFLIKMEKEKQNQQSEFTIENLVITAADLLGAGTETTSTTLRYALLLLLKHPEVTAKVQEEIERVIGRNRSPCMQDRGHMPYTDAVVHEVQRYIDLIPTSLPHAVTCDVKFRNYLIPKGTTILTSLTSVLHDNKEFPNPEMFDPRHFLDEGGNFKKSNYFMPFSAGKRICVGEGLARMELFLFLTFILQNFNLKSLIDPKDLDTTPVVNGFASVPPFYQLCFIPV
Procedure, shortened: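 Luminescent readout of CYP2C19 activity: luciferin product detected 20 min after adding detection reagent. Before that, compound and enzyme-substrate mix preincubated 10 min at room temperature; NADPH-regenerating system started a 1 h, 37C reaction. Ketoconazole as positive control.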

[9] = molecular target: Cytochrome P450 2C9 (Homo sapiens) (UniProt P11712); test: Cytochrome P450 Family 2 Subfamily C Member 9 (CYP2C9) small molecule antagonists: luciferase reporter qHTS assay (AID 1671198); details: P450-Glo CYP2C9 enzyme assay, luciferin luminescence; series mostly up to 115 µM; also: nearly all actives have a fitted effect of over 50% in size; also: potency is read from the fitted curve at half-maximal effect
Cytochrome P450 2C9 (Homo sapiens), sequence (P11712 whole entry, looked up): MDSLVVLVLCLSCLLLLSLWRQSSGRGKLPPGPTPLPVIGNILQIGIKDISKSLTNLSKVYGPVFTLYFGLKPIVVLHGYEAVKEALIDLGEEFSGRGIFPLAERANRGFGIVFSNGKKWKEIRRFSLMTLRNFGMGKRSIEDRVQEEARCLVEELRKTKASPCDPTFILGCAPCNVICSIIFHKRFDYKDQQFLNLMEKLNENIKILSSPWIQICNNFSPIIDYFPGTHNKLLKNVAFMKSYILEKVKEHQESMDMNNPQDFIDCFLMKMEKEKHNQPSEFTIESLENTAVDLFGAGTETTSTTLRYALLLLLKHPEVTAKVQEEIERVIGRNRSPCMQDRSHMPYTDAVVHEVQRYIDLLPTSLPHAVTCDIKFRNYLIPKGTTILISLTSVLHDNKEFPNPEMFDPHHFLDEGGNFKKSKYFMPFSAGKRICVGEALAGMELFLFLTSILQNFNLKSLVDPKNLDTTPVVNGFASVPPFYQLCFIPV
Procedure, shortened: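 P450-Glo proluciferin substrate with CYP2C9 enzyme; 10 min RT preincubation, then NADPH regeneration 1 h at 37C; luciferin detection reagent 20 min RT, luminescence in relative luminescence units.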

[10] = molecular target: Cytochrome P450 1A2 (Homo sapiens) (UniProt P05177); test: Cytochrome P450 Family 1 Subfamily A Member 2 (CYP1A2) small molecule antagonists: luciferase reporter qHTS assay (AID 1671199); details: P450-Glo CYP1A2 enzyme, luciferin luminescence, 1 h; series mostly up to 53 µM; also: nearly all actives have a fitted effect of over 50% in size; also: potency is read from the fitted curve at half-maximal effect
Cytochrome P450 1A2 (Homo sapiens), sequence (P05177 whole entry, looked up): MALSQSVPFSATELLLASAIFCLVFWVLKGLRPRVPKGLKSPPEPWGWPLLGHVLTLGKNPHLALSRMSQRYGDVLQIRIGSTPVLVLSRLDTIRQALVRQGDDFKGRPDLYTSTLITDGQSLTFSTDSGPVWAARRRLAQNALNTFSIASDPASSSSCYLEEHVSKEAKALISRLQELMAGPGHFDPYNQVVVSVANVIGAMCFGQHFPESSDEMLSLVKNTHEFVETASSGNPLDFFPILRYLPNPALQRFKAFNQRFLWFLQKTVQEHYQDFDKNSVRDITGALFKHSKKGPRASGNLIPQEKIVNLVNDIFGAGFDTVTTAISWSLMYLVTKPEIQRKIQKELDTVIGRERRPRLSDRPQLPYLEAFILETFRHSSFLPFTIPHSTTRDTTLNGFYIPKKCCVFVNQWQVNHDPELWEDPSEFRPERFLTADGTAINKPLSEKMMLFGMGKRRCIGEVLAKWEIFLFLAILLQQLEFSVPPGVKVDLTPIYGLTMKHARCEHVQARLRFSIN
Procedure, shortened: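 CYP1A2 turnover of a luminogenic substrate was quantified after 1 h with NADPH regeneration at room temperature. Furafylline served as positive control.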

[11] = molecular target: Voltage-gated inwardly rectifying potassium channel KCNH2 (Homo sapiens) (UniProt Q12809); test: Human Ether-a-go-go-Related Gene (hERG) channel small molecule antagonists: fluorescence cell-based qHTS assay (AID 1671200); details: hERG-U2OS cells, FluxOR thallium flux fluorescence; series mostly up to 76.8 µM
Voltage-gated inwardly rectifying potassium channel KCNH2 (Homo sapiens), sequence (Q12809 whole entry, looked up): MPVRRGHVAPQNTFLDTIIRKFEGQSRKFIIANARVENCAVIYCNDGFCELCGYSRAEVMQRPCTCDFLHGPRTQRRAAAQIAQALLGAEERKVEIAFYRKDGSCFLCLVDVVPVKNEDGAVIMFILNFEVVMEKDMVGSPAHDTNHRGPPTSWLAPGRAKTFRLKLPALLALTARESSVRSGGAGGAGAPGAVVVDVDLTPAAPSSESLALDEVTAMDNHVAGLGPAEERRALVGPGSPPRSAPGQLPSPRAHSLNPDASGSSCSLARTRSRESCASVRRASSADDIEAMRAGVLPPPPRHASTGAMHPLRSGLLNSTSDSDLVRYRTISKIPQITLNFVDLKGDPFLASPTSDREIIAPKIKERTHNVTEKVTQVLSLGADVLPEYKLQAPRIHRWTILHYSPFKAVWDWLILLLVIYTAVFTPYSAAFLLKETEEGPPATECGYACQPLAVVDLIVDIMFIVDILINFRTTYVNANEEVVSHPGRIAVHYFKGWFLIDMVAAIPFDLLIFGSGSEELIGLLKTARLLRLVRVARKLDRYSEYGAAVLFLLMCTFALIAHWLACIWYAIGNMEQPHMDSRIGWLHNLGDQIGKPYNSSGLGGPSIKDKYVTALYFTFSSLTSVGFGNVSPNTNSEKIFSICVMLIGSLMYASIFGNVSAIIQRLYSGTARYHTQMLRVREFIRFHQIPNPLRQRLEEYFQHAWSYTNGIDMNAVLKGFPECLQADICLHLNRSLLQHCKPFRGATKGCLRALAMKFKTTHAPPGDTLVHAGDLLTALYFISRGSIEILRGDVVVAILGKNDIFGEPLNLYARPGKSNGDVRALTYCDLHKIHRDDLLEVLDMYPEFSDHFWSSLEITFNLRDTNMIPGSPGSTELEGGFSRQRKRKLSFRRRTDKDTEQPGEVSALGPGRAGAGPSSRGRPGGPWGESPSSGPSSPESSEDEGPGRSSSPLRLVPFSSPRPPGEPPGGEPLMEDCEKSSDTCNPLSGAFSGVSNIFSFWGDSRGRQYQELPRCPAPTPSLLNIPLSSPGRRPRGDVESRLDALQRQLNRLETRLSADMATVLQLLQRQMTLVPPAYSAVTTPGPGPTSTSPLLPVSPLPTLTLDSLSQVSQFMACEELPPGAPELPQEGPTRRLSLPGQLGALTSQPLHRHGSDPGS
Procedure, shortened: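 Read-out: thallium influx as a surrogate for potassium, tracked as fluorescence (480 nm ex/540 nm em) every second for 2 min after Stimulus Buffer addition in dye-loaded hERG-U2OS cells.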

[12] = molecular target: Cytochrome P450 3A4 (Homo sapiens) (UniProt P08684); test: Cytochrome P450 Family 3 Subfamily A Member 4 (CYP3A4) small molecule antagonists: luciferase reporter qHTS assay (AID 1671201); details: P450-Glo CYP3A4 enzyme, luciferin luminescence, 1 h; series mostly up to 115 µM; also: nearly all actives have a fitted effect of over 50% in size
Cytochrome P450 3A4 (Homo sapiens), sequence (P08684 whole entry, looked up): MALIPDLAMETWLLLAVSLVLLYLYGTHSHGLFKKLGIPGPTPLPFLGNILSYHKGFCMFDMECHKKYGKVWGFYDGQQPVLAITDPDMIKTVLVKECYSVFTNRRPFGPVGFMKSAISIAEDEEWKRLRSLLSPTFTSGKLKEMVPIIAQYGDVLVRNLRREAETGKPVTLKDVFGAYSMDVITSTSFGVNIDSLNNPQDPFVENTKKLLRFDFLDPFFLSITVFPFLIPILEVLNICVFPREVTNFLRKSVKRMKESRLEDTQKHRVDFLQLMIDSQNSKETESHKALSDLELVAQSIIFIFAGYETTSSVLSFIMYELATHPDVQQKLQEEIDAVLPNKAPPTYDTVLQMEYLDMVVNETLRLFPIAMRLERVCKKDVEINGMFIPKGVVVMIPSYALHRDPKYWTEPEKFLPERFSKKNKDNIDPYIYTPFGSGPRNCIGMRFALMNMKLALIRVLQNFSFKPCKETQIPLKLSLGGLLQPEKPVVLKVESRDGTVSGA
Procedure, shortened: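 Luminescent readout (RLU) proportional to CYP3A4 activity, from luciferin generated off a proluciferin substrate. Enzyme–substrate mix plus compound 10 min at room temp, NADPH regeneration 1 h, detection reagent 20 min.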

[13] = molecular target: Nuclear receptor subfamily 1 group I member 2 (Rattus norvegicus) (UniProt Q9R1A7); test: Rat pregnane X receptor (rPXR) activation by small molecules, qHTS assay (AID 1346983); details: rPXR luciferase reporter cells, One-Glo luminescence, 24 h; stronger effect = higher value; also: nearly all actives have a fitted effect of over 20% in size
Nuclear receptor subfamily 1 group I member 2 (Rattus norvegicus), sequence (Q9R1A7 whole entry, looked up): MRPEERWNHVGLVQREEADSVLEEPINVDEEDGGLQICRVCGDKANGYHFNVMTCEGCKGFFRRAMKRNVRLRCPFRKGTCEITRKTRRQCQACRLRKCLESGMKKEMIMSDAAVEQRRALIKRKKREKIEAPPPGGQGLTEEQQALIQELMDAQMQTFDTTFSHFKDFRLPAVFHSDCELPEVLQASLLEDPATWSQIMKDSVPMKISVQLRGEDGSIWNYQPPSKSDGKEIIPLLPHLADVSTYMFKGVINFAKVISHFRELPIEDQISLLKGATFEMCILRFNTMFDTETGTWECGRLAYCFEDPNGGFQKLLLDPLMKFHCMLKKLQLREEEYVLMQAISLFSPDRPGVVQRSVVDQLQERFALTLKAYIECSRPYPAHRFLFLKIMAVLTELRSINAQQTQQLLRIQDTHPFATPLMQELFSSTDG
Procedure, shortened: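 Cell-based rPXR activation assay: rPXR cells, 2,000 per well, rested 5hr at 37 C, then exposed to compounds in DMSO for 24 hr at 37 C. Luciferase activity read by One-Glo luminescence after 30 min at room temperature.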

[14] = molecular target: Nuclear receptor subfamily 1 group I member 2 (Homo sapiens) (UniProt O75469); test: CYP3A4 induction through human pregnane X receptor (PXR) by small molecules, qHTS assay (AID 1346984); details: DPX-2 HepG2 PXR, CYP3A4-luciferin luminescence, 24 h; series mostly up to 46.1 µM; also: nearly all actives have a fitted effect of over 40% in size
Procedure, shortened: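 qHTS, concentration-response format: HepG2 DPX-2 line, PXR/CYP3A4-luc. Exposure 24 h, 37C. Substrate Luciferin-IPA 3uM final, 3 h. Detection One-Glo, 30 min RT.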

[15] = molecular target: Nuclear receptor subfamily 1 group I member 2 (Homo sapiens) (UniProt O75469); test: Human pregnane X receptor (PXR) activation by small molecules, qHTS assay (AID 1346985); details: DPX-2 HepG2 CYP3A4-luciferase, 24 h; series mostly up to 38.3 µM; also: nearly all actives have a fitted effect of over 40% in size
Procedure, shortened: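 DPX-2 cells (HepG2 co-transfected with a PXR response element and a CYP3A4-promoter luciferase construct) were seeded at 2,000 per well, rested 5 hr at 37C, then exposed to DMSO-dissolved compounds for 24 hr. Activation was read as luciferase luminescence.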

| Compound | Potency [1] | Potency [2] | Potency [3] | outcome [4] | Potency [5] | Potency [6] | Potency [7] | Potency [8] | Potency [9] | Potency [10] | Potency [11] | Potency [12] | max activation [13] [%] | Potency [14] | Potency [15] |
| --- | --- | --- | --- | --- | --- | --- | --- | --- | --- | --- | --- | --- | --- | --- | --- |
| CC(C(=O)O)c1ccc(CC2CCCC2=O)cc1 (stereo not drawn) | inactive | inactive | inactive | inactive | inactive | inactive | inactive | inactive | inactive | inactive | inactive | inactive | – | – | – |
| NS(=O)(=O)c1ccc(C(=O)O)cc1 | inactive | inactive | inactive | inactive | inactive | inactive | inactive | inactive | inactive | inactive | inactive | inactive | – | – | – |
| CN(C)CCCNCCCN(C)C | inactive | inactive | inactive | inactive | inactive | inactive | 20 µM (active) | inactive | inactive | inactive | inactive | – | – | – | – |
| CC1(C)CO[C@@H](CC(=O)O)CN1 | inactive | inactive | inactive | inactive | inactive | inactive | inactive | inactive | inactive | inactive | inactive | inactive | -0.675 | inactive | inactive |
| Cc1[nH]c(=O)c(C#N)cc1-c1ccc2nccn2c1 | inactive | inactive | inactive | inactive | inactive | inactive | inactive | inactive | inactive | inactive | inactive | inactive | 0.264 | inactive | inactive |
| COC(=O)[C@@H](N)Cc1ccc(O)c(O)c1 | inactive | inactive | inactive | inactive | inactive | inactive | inactive | inactive | inactive | – | inactive | inactive | -6.8 | inactive | inactive |
| c1ccc([C@H]2CN3CCSC3=N2)cc1 | inactive | inactive | inactive | inactive | inactive | inactive | – | inactive | inactive | – | inactive | inactive | -1.7 | inactive | inactive |
| CO[Si](CCCOCC1CO1)(OC)OC (stereo not drawn) | inactive | inactive | inactive | inactive | inactive | inactive | inactive | inactive | inactive | inactive | inactive | inactive | – | – | – |
| O=C(O)CNC(=O)c1ccc([N+](=O)[O-])cc1 | inactive | inactive | inactive | inactive | inactive | inactive | inactive | inactive | inactive | inactive | inactive | inactive | – | – | – |
| NC(=O)c1cn(Cc2c(F)cccc2F)nn1 | inactive | inactive | inactive | inactive | inactive | inactive | – | inactive | inactive | inactive | – | inactive | -1.62 | inactive | inactive |
| CC(C)(C)NCCNC(C)(C)C | inactive | inactive | inactive | inactive | inactive | inactive | inactive | 35.6 µM (active) | inactive | inactive | inactive | inactive | – | – | – |
| Cc1sccc1Br | inactive | inactive | inactive | inactive | inactive | inactive | inactive | inactive | inactive | inactive | inactive | inactive | – | – | – |
| FC(F)OC(Cl)C(F)(F)F (stereo not drawn) | inactive | inactive | inactive | inactive | inactive | inactive | inactive | – | inactive | 39.9 µM (active) | inactive | inactive | -3.14 | inactive | inactive |
| CCCCCCCCCCCCCCCCC | inactive | inactive | inactive | inactive | inactive | inactive | inactive | inactive | inactive | 12.6 µM (active) | inactive | inactive | – | – | – |
| Cc1cc2c(cc1S(N)(=O)=O)S(=O)(=O)CCC2 | inactive | inactive | inactive | inactive | inactive | inactive | – | inactive | inactive | inactive | inactive | inactive | -2.16 | inactive | inactive |
| CCOC(=O)Nc1ccc(NCc2ccc(F)cc2)nc1N | inactive | inactive | inactive | inactive | inactive | inactive | 3.09 µM (active) | 11 µM (active) | 6.17 µM (active) | inactive | – | – | 1.97 | inactive | – |
| CCOC(=O)[C@H](CCc1ccccc1)N[C@@H](C)C(=O)N1[C@H](C(=O)O)C[C@@H]2CCC[C@@H]21 | inactive | inactive | inactive | inactive | inactive | inactive | inactive | inactive | inactive | inactive | inactive | – | -3.39 | – | inactive |
